Experimental data from PubChem BioAssay (NCATS).
Where “and” joins values, the source holds several entries; their conditions need not be identical. Identical values can stand only once. Records with an inconclusive call do not appear. Values without a mark were called inactive. Calls of active or inactive are those of the source. Calls follow the shape of the dose curve; as a rule, active = well fitted curve in the direction sought with a large enough effect; inconclusive = small, poorly fitted or top-dose-only effect, or another doubt; inactive = no such curve, though single readings can be large; an effect the other way counts as inactive or inconclusive.

Test: qHTS of pediatric cancer cell lines to identify multiple opportunities for drug repurposing: Primary screen for BT-12 cells (AID 1347101); also: nearly all actives have a fitted effect of over 25% in size;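 as to activity change, negative = cytotoxic: plate controls were DMSO for no effect and bortezomib positive control for full effect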
Settings: BT-12 viability, CellTiter-Glo luminescence, 48 h; series mostly up to 57.3 µM; activity change, negative = cytotoxic: at the top concentration
Procedure, shortened: (§1)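 Cells (500-1,000/well) rested 5 h, then received compounds for 48 h; metabolically active cells were measured by CellTiter-Glo luminescence. Final concentrations spanned up to 46 µM (MIPE, 11-point) or 0.59 nM-46 µM (NPC, 8-point) in primary screens, 11-point in follow-ups.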
Potency is read from the fitted curve at half-maximal effect.

Row | SMILES | activity change, negative = cytotoxic [%] | Potency
1 | COc1ccc(-c2coc3cc(O)cc(O)c3c2=O)cc1 | -5.59 | 
2 | CC(C)(C)COc1ccc(-n2cc(C(=O)O)cn2)cc1C#N | -0.0853 | 
3 | CC1(C)CCC2=C(O1)c1ccccc1C(=O)C2=O |  | 30.6 µM (active)
4 | CC(=NNC(=S)N1CCC1)c1ccccn1 |  | 0.0014 µM (active)
5 | CC/C(=C(\c1ccccc1)c1ccc(OCCN(C)C)cc1)c1ccccc1 |  | 27.6 µM (active)
6 | COC(=O)[C@@H]1[C@H]2C[C@H]3c4[nH]c5ccccc5c4CCN3C[C@@H]2CC[C@@H]1O | 2.7 | 
7 | c1ccc2c(-c3cnn4cc(-c5ccc(N6CCNCC6)cc5)cnc34)ccnc2c1 |  | 27.3 µM (active)
8 | CO[C@H]1C[C@@H]2CC[C@@H](C)[C@@](O)(O2)C(=O)C(=O)N2CCCC[C@@H]2C(=O)O[C@H]([C@H](C)C[C@@H]2CC[C@H](OP(C)(C)=O)[C@H](OC)C2)CC(=O)[C@H](C)C=C(C)[C@@H](O)[C@@H](OC)C(=O)[C@H](C)C[C@H](C)C=CC=CC=C1C |  | 27.3 µM (active)
9 | CC1(C)CCC[C@@]2(C)[C@@H]1CC[C@@]1(C)OC(=O)C[C@H]21 | 0.707 | 
10 | CC1=C(/C=C/C(C)=C/C=C/C(C)=C/C(=O)Nc2ccc(O)cc2)C(C)(C)CCC1 |  | 7.77 µM (active)
11 | O=C(O)[C@H]1O[C@H](Oc2cc3oc(-c4ccccc4)cc(=O)c3c(O)c2O)[C@H](O)[C@@H](O)[C@H]1O | -7.28 | 
12 | CCNc1cc(NC2CCC(O)CC2)nc(Nc2ccc3c(ccn3Cc3ccccc3)c2)n1 (stereo not given) |  | 27.3 µM (active)
13 | NC(CO)(CO)CCc1ccc(Sc2cccc(OCc3ccccc3)c2)cc1Cl |  | 30.6 µM (active)
14 | Cc1c[nH]c(C=C2C(=O)Nc3ccccc32)c1CCC(=O)O | -16.9 | 
15 | CCc1ccc(C=C2SC(=S)NC2=O)cc1 | -2.82 | 
16 | CCS(=O)(=O)N1CC(CC#N)(n2cc(-c3ncnc4[nH]ccc34)cn2)C1 | -5.68 | 
17 | O=C(CCCCCCC(=O)Nc1ccccc1)NO |  | 6.92 µM (active) and 17.2 µM (active)

Test: qHTS of pediatric cancer cell lines to identify multiple opportunities for drug repurposing: Primary screen for Rh18 cells (AID 1347102); also: nearly all actives have a fitted effect of over 65% in size; as to activity change, negative = cytotoxic: % is scaled to controls: 0 for no effect and ±100 for the full control effect
Settings: Rh18 rhabdomyosarcoma viability, CellTiter-Glo luminescence, 48 h; series mostly up to 46 µM; activity change, negative = cytotoxic: at the top concentration
Procedure, shortened: as §1

Row | SMILES | activity change, negative = cytotoxic [%] | Potency
18 | COc1cccc([C@@H](C)NCCCc2ccccc2Cl)c1 | 11.8 | 
19 | CC=CC[C@@H](C)C(=O)[C@H]1C(=O)N[C@@H](C(C)C)C(=O)N(C)CC(=O)N(C)[C@@H](CC(C)C)C(=O)N[C@@H](C(C)C)C(=O)N(C)[C@@H](CC(C)C)C(=O)N[C@@H](C)C(=O)N[C@H](C)C(=O)N(C)[C@@H](CC(C)C)C(=O)N(C)[C@@H](CC(C)C)C(=O)N(C)[C@@H](C(C)C)C(=O)N1C | -12 | 
20 | CN(C)C1CCN(C(=O)c2ccc(NC(=O)Nc3nc(N4CCOCC4)nc(N4CCOCC4)n3)cc2)CC1 |  | 0.0526 µM (active)
21 | CC(C)(Cc1ccc2ccccc2c1)NC[C@@H](O)COc1cccc(Cl)c1C#N | -21.1 | 
22 | CC(C)(C)NC(=O)Nc1cccc(Nc2ncc(F)c(NC(C)(C)CO)n2)c1 | -4.06 | 
23 | CC[C@@]1(O)C[C@H](O[C@H]2C[C@H](N(C)C)[C@H](O[C@H]3C[C@H](O)[C@H](O[C@H]4CCC(=O)[C@H](C)O4)[C@H](C)O3)[C@H](C)O2)c2c(cc3c(c2O)C(=O)c2c(O)cccc2C3=O)[C@@H]1C(=O)OC | 7.19 | 
24 | N#Cc1ccc(NC(=O)Nc2ccccc2Br)c2n[nH]nc12 | 5.18 | 
25 | COc1ccc(-n2c(C)c([N+](=O)[O-])c3ccc(O)cc32)cc1 | 12.6 | 
26 | O=C(NCc1ccncc1)C12C[C@H]3C[C@@H](C1)CC(c1ccc(Cl)cc1)(C3)C2 | -24.7 | 
27 | COc1ccc2cc(-c3nc(-c4ccc(S(C)=O)cc4)[nH]c3-c3ccncc3)ccc2c1 (stereo not given) | 21.9 | 
28 | CO[C@@H](C(=O)N1Cc2[nH]nc(NC(=O)c3ccc(N4CCN(C)CC4)cc3)c2C1)c1ccccc1 |  | 0.935 µM (active)
29 | Cc1c(O)cccc1C(=O)N[C@@H](CSc1ccccc1)[C@H](O)CN1C[C@H]2CCCC[C@@H]2C[C@@H]1C(=O)NC(C)(C)C |  | 18.7 µM (active)
30 | NC(=O)c1cnc(-c2ccc(C3(N)CCC3)cc2)c(-c2ccccc2)c1 | -23.7 | 
31 | COc1ncc(-c2ccc3nccc(-c4ccnnc4)c3c2)cc1NS(=O)(=O)c1ccc(F)cc1F |  | 0.0372 µM (active)
32 | Cc1ccc(/C=N/NC(=O)c2ccccc2Oc2ccccc2)o1 | -12.2 | 
33 | O=C1Nc2ccc(Cl)cc2C(C#CC2CC2)(C(F)(F)F)O1 (stereo not given) | -26 | 
34 | Nc1nc(F)nc2c1ncn2[C@@H]1O[C@H](COP(=O)(O)O)[C@@H](O)[C@H]1O | -1.64 | 
35 | N#CC1(c2ccc(NC(=O)c3cccnc3NCc3ccncc3)cc2)CCCC1 | -17.3 | 
36 | CC=CC(=O)N(CC)c1ccccc1C | -2.28 | 
37 | C=C1C(=O)OC2C=C(C)CCC=C(C)CCC12 (stereo not given) | -1.57 | 

Test: qHTS of pediatric cancer cell lines to identify multiple opportunities for drug repurposing: Primary screen for OHS-50 cells (AID 1347103); also: nearly all actives have a fitted effect of over 40% in size;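 as to activity change, negative = cytotoxic: plate controls were DMSO neutral control for no effect and bortezomib positive control for full effect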
Settings: OHS-50 osteosarcoma viability, CellTiter-Glo luminescence, 48 h; series mostly up to 57.3 µM; activity change, negative = cytotoxic: at the top concentration
Procedure, shortened: as §1

Row | SMILES | activity change, negative = cytotoxic [%] | Potency
38 | COc1cccc([C@@H](C)NCCCc2ccccc2Cl)c1 | 59.7 | 
39 | CC=CC[C@@H](C)C(=O)[C@H]1C(=O)N[C@@H](C(C)C)C(=O)N(C)CC(=O)N(C)[C@@H](CC(C)C)C(=O)N[C@@H](C(C)C)C(=O)N(C)[C@@H](CC(C)C)C(=O)N[C@@H](C)C(=O)N[C@H](C)C(=O)N(C)[C@@H](CC(C)C)C(=O)N(C)[C@@H](CC(C)C)C(=O)N(C)[C@@H](C(C)C)C(=O)N1C |  | 24.3 µM (active)
40 | CN(C)C1CCN(C(=O)c2ccc(NC(=O)Nc3nc(N4CCOCC4)nc(N4CCOCC4)n3)cc2)CC1 |  | 0.0217 µM (active)
41 | CC(C)(Cc1ccc2ccccc2c1)NC[C@@H](O)COc1cccc(Cl)c1C#N | 104 | 
42 | CC(C)(C)NC(=O)Nc1cccc(Nc2ncc(F)c(NC(C)(C)CO)n2)c1 | -20.2 | 
43 | CC[C@@]1(O)C[C@H](O[C@H]2C[C@H](N(C)C)[C@H](O[C@H]3C[C@H](O)[C@H](O[C@H]4CCC(=O)[C@H](C)O4)[C@H](C)O3)[C@H](C)O2)c2c(cc3c(c2O)C(=O)c2c(O)cccc2C3=O)[C@@H]1C(=O)OC | 11.5 | 
44 | N#Cc1ccc(NC(=O)Nc2ccccc2Br)c2n[nH]nc12 |  | 21.7 µM (active)
45 | COc1ccc(-n2c(C)c([N+](=O)[O-])c3ccc(O)cc32)cc1 | 16.5 | 
46 | O=C(NCc1ccncc1)C12C[C@H]3C[C@@H](C1)CC(c1ccc(Cl)cc1)(C3)C2 |  | 19.3 µM (active)
47 | COc1ccc2cc(-c3nc(-c4ccc(S(C)=O)cc4)[nH]c3-c3ccncc3)ccc2c1 (stereo not given) | 24.9 | 
48 | Cc1c(O)cccc1C(=O)N[C@@H](CSc1ccccc1)[C@H](O)CN1C[C@H]2CCCC[C@@H]2C[C@@H]1C(=O)NC(C)(C)C |  | 24.3 µM (active)
49 | NC(=O)c1cnc(-c2ccc(C3(N)CCC3)cc2)c(-c2ccccc2)c1 |  | 2.73 µM (active)
50 | COc1ncc(-c2ccc3nccc(-c4ccnnc4)c3c2)cc1NS(=O)(=O)c1ccc(F)cc1F |  | 0.001 µM (active)
51 | Cc1ccc(/C=N/NC(=O)c2ccccc2Oc2ccccc2)o1 |  | 21.7 µM (active)
52 | O=C1Nc2ccc(Cl)cc2C(C#CC2CC2)(C(F)(F)F)O1 (stereo not given) |  | 21.7 µM (active)
53 | Nc1nc(F)nc2c1ncn2[C@@H]1O[C@H](COP(=O)(O)O)[C@@H](O)[C@H]1O |  | 0.485 µM (active)
54 | CC=CC(=O)N(CC)c1ccccc1C | 6.62 | 
55 | C=C1C(=O)OC2C=C(C)CCC=C(C)CCC12 (stereo not given) | -16.6 | 
